Several values for one entry are separate records, joined by “and”; a condition that tells them apart may be missing. Equal entries are not always repeated. Screen size: about 110,000 compounds; about 190 (0.17%) were called active. Cut-off read from the data, not from the text of the source: active = inhibition above about 50%; inactive = the rest. The sample as a whole holds a higher share of actives than the screen did. Entries with a potency or affinity are not part of this list. More than one record can exist for a structure, and the calls need not agree.

The values that follow come from PubChem BioAssay AID425 (Sanford-Burnham Center for Chemical Genomics, 2006).

In this assay the target is Dual specificity protein phosphatase 6 (Rattus norvegicus) (UniProt Q64346). As to the kind of experiment: inhibition of rat DUSP6 enzyme activity – biochemical, in vitro, primary screen (AID 425).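 Note: plate controls were vehicle for no effect and reference inhibitor for full effect.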 To be noted: recombinant MKP-3 phosphatase activity, fluorescence; at 20 µM; stronger effect = higher value.
Dual specificity protein phosphatase 6 (Rattus norvegicus), sequence (Q64346 whole entry, looked up): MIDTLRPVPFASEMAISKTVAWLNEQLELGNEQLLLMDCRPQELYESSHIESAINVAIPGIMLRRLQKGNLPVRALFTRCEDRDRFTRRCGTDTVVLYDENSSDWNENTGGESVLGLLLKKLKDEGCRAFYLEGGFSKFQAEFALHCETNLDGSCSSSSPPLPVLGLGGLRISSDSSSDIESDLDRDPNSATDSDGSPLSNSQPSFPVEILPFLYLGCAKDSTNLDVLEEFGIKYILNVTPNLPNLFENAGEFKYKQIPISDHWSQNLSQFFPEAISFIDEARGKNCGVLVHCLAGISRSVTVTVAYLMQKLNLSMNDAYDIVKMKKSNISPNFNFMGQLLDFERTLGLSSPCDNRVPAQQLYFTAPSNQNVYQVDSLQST
With `Cc1ccc(-c2nc(NC(=O)CSc3nnc4scc(-c5ccccc5)n34)ns2)cc1`, the inhibition was 12.3% (inactive).

Consider `COc1cccc(C2C(C(=O)Nc3ccccc3)=C(C)N=C3SCC(=O)N32)c1` (stereo not drawn), for which the inhibition was 3.3% (inactive).

As for `CCOc1cccc(=[O+]CC)c2c(C)oc(C)c12`, the inhibition was 96.5% (active).

With `O=C1NC(=S)N(c2cccc(Cl)c2)C(=O)/C1=C\c1ccc(N2CCCC2)cc1`, the inhibition was 19.3% (inactive).

For the compound `COc1cc(C=C2C(=O)c3ccccc3C2=O)cc(Br)c1OCC(=O)O`, the inhibition is 3.3% (inactive).

Regarding `O=C1c2ccc(-c3nc4ccccc4c(=O)o3)cc2C(=O)N1c1ccc(I)cc1`, the inhibition was -0.1% (inactive).

In the case of `CC(=O)c1ccc2c(c1)C1C=CCC1C(c1ccc(Cl)cc1)N2` (stereo not drawn), the inhibition was 14.4% (inactive).

In the case of `CCOc1cc(C(=O)Nc2ccc(Br)cc2F)cc(OCC)c1OCC`, the inhibition was 5.8% (inactive).

Consider `O=C1NC(=S)N/C1=C/c1cc2c(cc1Cl)OCO2`, for which the inhibition was 0.8% (inactive).

Regarding `O=C(O)c1cccc2c1NC(c1ccc(Cl)cc1)C1CC=CC21` (stereo not drawn), the inhibition is 69.9% (active).

Take `Cc1c(C(=O)O)cccc1-n1c(C)ccc1C`: the inhibition was 25.2% (inactive).

Turning to `CCOc1cccc(=O)c2c(C)oc(C)c12`, the inhibition was 1.6% (inactive).

`Cc1ccc(NC(=O)COc2ccc(Br)cc2)c(C)c1`: the inhibition is 2.7% (inactive).

Take `O=c1[nH]c2c(n(C3CCCCC3)c1=O)CCC2`: the inhibition was -11.2% (inactive).

With `O=C(NCc1cccs1)C1CCN(S(=O)(=O)N2CCCC2)CC1`, the inhibition is 3.1% (inactive).

Take `CCOc1ccc(-n2c(SCC(N)=O)nc3c([nH]c4ccccc43)c2=O)cc1`: the inhibition is -3.1% (inactive).

As for `Oc1ccc(N=Cc2ccc(O)c(O)c2)cc1`, the inhibition is 69.4% (active) and -3.7% (inactive).

For the compound `O=C1NC(=O)N(c2ccccc2F)C(=O)/C1=C/c1ccc(OCc2cccc(C(=O)O)c2)cc1`, the inhibition was 0.8% (inactive).

On to `CCn1cc(C(=O)NC2CCCC2)c(=O)c2cc(S(=O)(=O)N3CCOCC3)ccc21`, for which the inhibition was 3.9% (inactive).

`Cc1nc(SCC(=O)Nc2ccc(F)cc2)c2oc3ccccc3c2n1`: the inhibition was -2.1% (inactive).

Turning to `O=c1c2c3c(sc2n2c(=S)[nH]nc2n1-c1ccccc1)CCCCC3`, the inhibition was 1.2% (inactive).

As to `COc1cccc(C2=NN(C(=O)COc3ccccc3)C(O)(C(F)(F)F)C2)c1` (stereo not drawn), the inhibition was 1.7% (inactive).

With `COc1ccc(OC)c(N2C(=O)NC(=O)C(=Cc3ccc(C)o3)C2=O)c1`, the inhibition was 3.8% (inactive).

In the case of `COc1ccc(O)c(CN2CCN(Cc3ccccc3[N+](=O)[O-])CC2)c1`, the inhibition was -3.5% (inactive).

On to `CCOC(=O)c1nnn(-c2nonc2N)c1CNC(C)C`, for which the inhibition is 6.2% (inactive).

With `O=C1/C(=C\c2cc3c(cc2[N+](=O)[O-])OCO3)SC(=S)N1c1ccccc1`, the inhibition is 5.2% (inactive).

Regarding `CCN(CC)CC(=O)Nc1c(Br)ccc2c1OCO2`, the inhibition was -11.8% (inactive).

Take `NC(=S)n1[nH]c(-c2ccccc2)c(N=Nc2ccc(C(=O)O)cc2)c1=O`: the inhibition was -0.5% (inactive).

As usually defined, the inhibition is the change of the read-out against control, counted positive when it falls.
